± gives the standard deviation.
T1: HaloTag-ATRX ADD domain (163-292)
T1 chain: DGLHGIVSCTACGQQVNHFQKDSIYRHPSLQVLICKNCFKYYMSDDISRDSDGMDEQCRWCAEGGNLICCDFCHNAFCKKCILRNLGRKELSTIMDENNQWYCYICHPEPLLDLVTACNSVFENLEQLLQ

B1: Unmod H2A variant Q G G K A R A K A K T R S (peptide)
chain: QGGKARAKAKTRS
B2: Unmod H2A variant R A K S K S R S S R A G L (peptide)
chain: RAKSKSRSSRAGL
B3: Unmod H2A variant R A K A K S R S S R A G L (peptide)
chain: RAKAKSRSSRAGL
B4: Unmod H2A variant R A K A K T R S S R A G L (peptide)
chain: RAKAKTRSSRAGL
B5: Unmod H2A variant R S S R A G L Q F P V G R (peptide)
chain: RSSRAGLQFPVGR
B6: Unmod H2A variant A G L Q F P V G R V H R L (peptide)
chain: AGLQFPVGRVHRL
B7: Unmod H2A variant A G L Q F P V G R I H R L (peptide)
chain: AGLQFPVGRIHRL
B8: Unmod H2A variant K G N Y A E R V G A G A P (peptide)
chain: KGNYAERVGAGAP
B9: Unmod H2A variant K G N Y S E R V G A G A P (peptide)
chain: KGNYSERVGAGAP
B10: Unmod H2A variant K G N Y A E R I G A G A P (peptide)
chain: KGNYAERIGAGAP

What was measured:
Assay in all cases: peptide microarray binding signal (635 nm), min-max normalized on array (fraction of array maximum); higher = stronger binding
Conditions in all cases: peptide region: Unmod H2A variant
[1] = target: T1, HaloTag-ATRX ADD domain (163-292)
Procedure, shortened: (§1)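 For each library, binding signal was taken as the triplicate-spot mean intensity and then min-max scaled. Spots of histone 13-mer peptide–cellulose conjugates on nitrocellulose, printed in triplicate with a Cy3 tracer, were probed for 1 h at 4°C with either biotin-labelled HaloTag reader fusions (10 nM to 1 μM) and streptavidin-Alexa Fluor 647 or rabbit histone antibodies (1:10,000 to 1:2,000) and anti-rabbit Alexa 647. Readout at 635 nm came from an Axon GenePix 4000B.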

[2] = target: HaloTag-ING2 PHD (mouse Ing2 200-280)
Procedure, shortened: as §1

[3] = target: anti-H3K4me3 antibody ab8580
Procedure, shortened: as §1

[4] = target: anti-H3K9me3 antibody ab8898
Procedure, shortened: as §1

[5] = binder concentration: 1:2,000 dilution
[6] = binder concentration: 1:10,000 dilution

Binder | peptide microarray binding signal ([1]; binder concentration: 50 nM) | peptide microarray binding signal ([1]; binder concentration: 500 nM) | peptide microarray binding signal ([2]; binder concentration: 10 nM) | peptide microarray binding signal ([2]; binder concentration: 100 nM) | peptide microarray binding signal [3, 5] | peptide microarray binding signal [3, 6] | peptide microarray binding signal [4, 5] | peptide microarray binding signal [4, 6]
B1 | 0.00784 ± 0.00021 | 0.0153 ± 0.0011 | 0.00298 ± 0.00012 | 0.00496 ± 0.00036 | 0.00125 ± 0.00024 | 0.000685 ± 7.2e-06 | 0.000408 ± 1.4e-05 | 0.000404 ± 4.4e-06
B2 | 0.0102 ± 0.0014 | 0.00576 ± 0.0015 | 0.00645 ± 0.0004 | 0.0116 ± 0.0028 | 0.000472 ± 4.5e-05 | 0.00165 ± 3.2e-05 | 0.0005588 ± 5.2e-06 | 0.00127 ± 2.5e-05
B3 | 0.00771 ± 0.00081 | 0.0133 ± 0.001 | 0.00615 ± 0.00015 | 0.0141 ± 0.0012 | 0.000868 ± 0.00013 | 0.0012 ± 1.2e-05 | 0.0004379 ± 4.2e-06 | 0.00098 ± 1.7e-05
B4 | 0.0117 ± 0.00045 | 0.0611 ± 0.039 | 0.00531 ± 0.00038 | 0.0242 ± 0.0082 | 0.00328 ± 0.00034 | 0.00165 ± 3.2e-05 | 0.000966 ± 0.00011 | 0.0011 ± 1.1e-05
B5 | 0.0275 ± 0.0053 | 0.0768 ± 0.0024 | 0.0177 ± 0.0021 | 0.0277 ± 0.0034 | 0.00311 ± 0.00055 | 0.00148 ± 3.8e-05 | 0.0008004 ± 6.8e-06 | 0.0011 ± 2.2e-05
B6 | 0.0745 ± 0.019 | 0.0998 ± 0.058 | 0.0252 ± 0.0093 | 0.0507 ± 0.015 | 0.00176 ± 0.00047 | 0.00793 ± 0.00092 | 0.00307 ± 0.00038 | 0.00542 ± 0.00044
B7 | 0.0361 ± 0.0039 | 0.0377 ± 0.0043 | 0.0334 ± 0.0037 | 0.0514 ± 0.0061 | 0.00361 ± 0.0021 | 0.00628 ± 0.00018 | 0.00281 ± 0.00024 | 0.00686 ± 0.00042
B8 | 0.0103 ± 0.00041 | 0.0165 ± 0.00062 | 0.0105 ± 0.0025 | 0.034 ± 0.0024 | 0.00546 ± 0.001 | 0.00171 ± 6.5e-05 | 0.00116 ± 9.3e-05 | 0.00075 ± 2.1e-05
B9 | 0.019 ± 0.0052 | 0.0303 ± 0.012 | 0.00692 ± 0.0004 | 0.0104 ± 0.0025 | 0.00799 ± 0.00061 | 0.00223 ± 0.00022 | 0.00116 ± 9.9e-05 | 0.00115 ± 5.3e-05
B10 | 0.0345 ± 0.0048 | 0.0994 ± 0.0054 | 0.0206 ± 0.00047 | 0.0279 ± 0.0038 | 0.00668 ± 0.0046 | 0.00953 ± 0.0009 | 0.005421 ± 1.8e-05 | 0.00611 ± 0.0016

Source: the supplement of paper PMC4022240
